Measured values taken from PubChem BioAssay (NCATS).
Records with an inconclusive call do not appear. Values without a mark were called inactive. Active and inactive are the calls of the source. The call rests on the fitted dose curve; in most records, active means well fitted inhibition curve with a large enough effect; inconclusive means small, poorly fitted or top-dose-only effect; inactive means no such curve, though single readings can be large or run the other way.

Target: Retinaldehyde dehydrogenase 3 (Homo sapiens) (UniProt P47895)
Experiment: qHTS for Inhibitors of the Aldehyde Dehydrogenase Family (ALDH1A3) Primary screen (AID 2061315);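 further: plate controls were DMSO vehicle for no effect and reference inhibitor for full effect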
Settings: ALDH inhibition qHTS; series mostly up to 56 µM

| Compound | Potency |
| --- | --- |
| COc1ccc(C(=O)CC2(O)C(=O)Nc3c(Cl)ccc(Cl)c32)cc1 (centres undefined) | inactive |
| Cc1cnc(-c2ccccc2C(C)C)nc1NCc1ccc(-n2ccnn2)cc1 | inactive |
| Cn1ncc(Cl)c1-c1cc(C(=O)N[C@H](CN)Cc2ccc(F)c(F)c2)sc1Cl | inactive |
| Cc1c(NC(=O)OC[C@@H]2COCCN2)cn2ncnc(Nc3ccc4c(cnn4Cc4cccc(F)c4)c3)c12 | inactive |
| c1nc(NCC2CCCOC2)c2cc(-c3ccc4c(c3)OCO4)ccc2n1 (centres undefined) | inactive |
| C=C(c1ccc(C(=O)O)cc1)c1cc2c(cc1C)C(C)(C)CCC2(C)C | inactive |
| COc1ccc(C2=Nn3c(nnc3-c3ccc(OC)cc3OC)SC2)cc1 | inactive |
| C[C@H]1O[C@@H](O[C@H]2[C@@H](O)C[C@H](O[C@H]3[C@@H](O)C[C@H](O[C@H]4CC[C@@]5(C)[C@H](CC[C@@H]6[C@@H]5C[C@@H](O)[C@]5(C)[C@@H](C7=CC(=O)OC7)CC[C@]65O)C4)O[C@@H]3C)O[C@@H]2C)C[C@H](O)[C@@H]1O | inactive |
| O=S(=O)(Nc1nccs1)c1ccc(Nc2nc(-c3ccc(F)cc3)cs2)cc1 | inactive |
| COC(C)(C)CCn1nc(Nc2c(C)cccc2C)c2cnc(Nc3ccc(OCCN4CCCC4)c(F)c3)nc21 | inactive |
| CC(=O)Nc1ccc(-c2csc(N3CCC(C(N)=O)CC3)n2)cc1 | inactive |

Target: Aldehyde dehydrogenase 1A1 (Homo sapiens) (UniProt P00352)
Experiment: qHTS for Inhibitors of the Aldehyde Dehydrogenase Family (ALDH1A1) Confirmatory screens (AID 2061316); further: potency means the concentration at half of the fitted maximal effect; nearly all actives have a fitted effect of over 65% in size
Settings: ALDH inhibition qHTS; series mostly up to 47.3 µM

| Compound | Potency |
| --- | --- |
| c1nc(NCC2CCCCO2)c2cc(-c3ccc4c(c3)OCO4)ccc2n1 (centres undefined) | 12.7 µM (active) |
| Cc1c(C(=O)OCC2CC2)[nH]c2c1C(=O)CC(c1ccco1)C2 (centres undefined) | 1.59 µM (active) |
| Cc1ccc(NS(=O)(=O)c2ccc3c(c2)C(Cl)(Cl)C(=O)N3)cc1C | 7.12 µM (active) |
| O=C1c2ccccc2NC(c2ccc(-c3ccc(C(F)(F)F)cc3)o2)N1O (centres undefined) | 7.12 µM (active) |
| O=S(=O)(Nc1nccs1)c1ccc(Nc2nc(-c3ccc(F)cc3)cs2)cc1 | 11.3 µM (active) |

System: not listed separately
Experiment: BET inhibitor-based combinations targeting novel dependencies in MECOM-rearranged (r) AML: SET-2 cell line (AID 2202231); further: nearly all actives have a fitted effect of over 35% in size; further: potency means the concentration at half of the fitted maximal effect;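 on viability: plate controls were DMSO treated cells for no effect and wells without cells for full effect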
Settings: SET-2 AML cells viability, CellTiter-Glo luminescence, 48 h; viability: hits give low values, concentration not given here
Method in brief: (§1)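 Cells were plated at 500 per well and exposed to an 11-point dose series of each drug for 48 hr. Viability was measured by CellTiter-Glo luminescence, normalized to DMSO and empty-well controls, and summarized as AUC and per-cell-line Z-AUC.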

| Compound | Potency | viability [%] |
| --- | --- | --- |
| CCOC(=O)[C@@H](N)Cc1ccc(-c2cc(O[C@H](c3ccc(Cl)cc3-n3ccc(C)n3)C(F)(F)F)nc(N)n2)cc1 | 26.3 µM (active) |  |
| COCCOC(=O)C1=C(C)NC2=C(C(=O)CC(c3ccccc3OC)C2)C1c1cccc(O)c1 (centres undefined) | 16.6 µM (active) |  |
| O=C(N[C@H]1CCC[C@H](CO)C1)C1CCN(c2nc3cc(Cl)c(-c4ccc(Cl)cc4)cc3o2)CC1 | 20.9 µM (active) |  |
| N#Cc1ccc(COC[C@H]2O[C@@H](n3c(NCc4ccc(Cl)c(Cl)c4)nc4c(N)ncnc43)[C@H](O)[C@@H]2O)cc1 | 7.42 µM (active) |  |
| CON(C)C(=O)N1N=C(c2cc(F)ccc2F)S[C@@]1(CCCN)c1ccccc1 | 0.0295 µM (active) |  |
| Cc1cnc(Nc2ccc(CN3CCOCC3)cc2)nc1Nc1cccc(S(=O)(=O)NC(C)(C)C)c1 | 2.63 µM (active) |  |
| OCCNC1CCCc2c1[nH]c1ccc(-c3ccccc3)cc21 (centres undefined) | 11.8 µM (active) |  |
| CCC(=O)NS(=O)(=O)c1ccc(-c2c(-c3ccccc3)noc2C)cc1 |  | 114 |
| COc1ccc(C(=O)CC2(O)C(=O)Nc3c(Cl)ccc(Cl)c32)cc1 (centres undefined) | 0.934 µM (active) |  |
| Cc1cnc(-c2ccccc2C(C)C)nc1NCc1ccc(-n2ccnn2)cc1 |  | 86.2 |
| Cc1[nH]c2ccccc2c1CCNCc1ccc(/C=C/C(=O)NO)cc1 | 0.0833 µM (active) |  |

System: not listed separately
Experiment: BET inhibitor-based combinations targeting novel dependencies in MECOM-rearranged (r) AML: OCI-AML3 cell line (AID 2202232); further: nearly all actives have a fitted effect of over 35% in size; further: potency means the concentration at half of the fitted maximal effect
Settings: CellTiter-Glo luminescence, 48 h; Potency: OCI-AML3 viability; series mostly up to 46 µM
Method in brief: as §1

| Compound | Potency |
| --- | --- |
| CCOC(=O)[C@@H](N)Cc1ccc(-c2cc(O[C@H](c3ccc(Cl)cc3-n3ccc(C)n3)C(F)(F)F)nc(N)n2)cc1 | 11.8 µM (active) |
| O=C(Nc1cn[nH]c1-c1nc2ccc(CN3CCOCC3)cc2[nH]1)NC1CC1 | 4.68 µM (active) |
| CCCC1(CCC)CCC2(CCN(CCCN(CC)CC)C2)CC1 | 7.42 µM (active) |
| COCCOC(=O)C1=C(C)NC2=C(C(=O)CC(c3ccccc3OC)C2)C1c1cccc(O)c1 (centres undefined) | 7.42 µM (active) |
| N#Cc1ccc(COC[C@H]2O[C@@H](n3c(NCc4ccc(Cl)c(Cl)c4)nc4c(N)ncnc43)[C@H](O)[C@@H]2O)cc1 | 2.63 µM (active) |
| c1ccc(Cn2c(-c3ccc(OCC(C4CCNCC4)n4c(-c5ccccc5)nc5ccccc54)cc3)nc3ccccc32)cc1 (centres undefined) | 23.5 µM (active) |
| Cn1ncc(Cl)c1-c1cc(C(=O)NC(CN)Cc2ccc(F)c(F)c2)oc1Cl (centres undefined) | 18.6 µM (active) |
| CON(C)C(=O)N1N=C(c2cc(F)ccc2F)S[C@@]1(CCCN)c1ccccc1 | 0.0093 µM (active) |
| Cc1cnc(Nc2ccc(CN3CCOCC3)cc2)nc1Nc1cccc(S(=O)(=O)NC(C)(C)C)c1 | 2.63 µM (active) |
| OCCNC1CCCc2c1[nH]c1ccc(-c3ccccc3)cc21 (centres undefined) | 16.6 µM (active) |
| CCC(=O)NS(=O)(=O)c1ccc(-c2c(-c3ccccc3)noc2C)cc1 | inactive |
| CNCc1ccc(C)c(NC(=O)c2ccc(Nc3nc(-c4ccccc4)c4ccccc4n3)cc2)c1 | 16.6 µM (active) |
| Cn1ncc(Cl)c1-c1cc(C(=O)N[C@H](CN)Cc2ccc(F)c(F)c2)sc1Cl | 18.6 µM (active) |
| Cc1c(NC(=O)OC[C@@H]2COCCN2)cn2ncnc(Nc3ccc4c(cnn4Cc4cccc(F)c4)c3)c12 | 10.5 µM (active) |
| C[C@H]1O[C@@H](O[C@H]2[C@@H](O)C[C@H](O[C@H]3[C@@H](O)C[C@H](O[C@H]4CC[C@@]5(C)[C@H](CC[C@@H]6[C@@H]5C[C@@H](O)[C@]5(C)[C@@H](C7=CC(=O)OC7)CC[C@]65O)C4)O[C@@H]3C)O[C@@H]2C)C[C@H](O)[C@@H]1O | 0.118 µM (active) |
| Cc1[nH]c2ccccc2c1CCNCc1ccc(/C=C/C(=O)NO)cc1 | 0.0661 µM (active) |
| COC(C)(C)CCn1nc(Nc2c(C)cccc2C)c2cnc(Nc3ccc(OCCN4CCCC4)c(F)c3)nc21 | 20.9 µM (active) |
